In PubChem BioAssay (Tox21):
Records with an inconclusive call do not appear. Calls of active or inactive are those of the source. Unless noted, the call rests on the fitted dose curve; in most records, active means well fitted curve in the direction sought with a large enough effect in the repeat runs; inconclusive means weak or mixed curves; inactive means no such curve, though single readings can be large; an effect the other way counts as inactive or inconclusive.

Key:
[1] = qHTS assay for small molecule agonists of the p53 signaling pathway (AID 651631; calls by dose curve; further: nearly all actives have a fitted effect of over 15% in size)
Method in brief: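 HCT-116 cells carrying a beta-lactamase reporter under p53 response elements were dosed with compound for 16 h at 37 °C. LiveBLAzer B/G FRET substrate was then added for 2 h at room temperature, and fluorescence intensity was read to detect pathway agonism.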

[2] = qHTS assay for small molecules that induce genotoxicity in human embryonic kidney cells expressing luciferase-tagged ATAD5 (AID 651632); further: nearly all actives have a fitted effect of over 15% in size
Method in brief: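 Increased luciferase signal from ATAD5-tagged reporter cells indicates DNA-damage-driven ATAD5 induction. HEK293T cells are treated for 16 hr at 37C before detection with Amplite.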

[3] = qHTS assay for small molecule agonists of the p53 signaling pathway - cell viability (AID 651633; calls by dose curve;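 further: p53RE-bla HCT reporter cells with a stable beta-lactamase p53 reporter; series mostly up to about 83 µM; nearly all actives have a fitted effect of over 30% in size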)
Method in brief: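 p53RE-bla cells, seeded at 4,000 per well and rested 5 h at 37 C/5% CO2, received compounds in DMSO for 16 h at 37 C. CellTiter-Glo was then added, and luminescence was read after 30 min at room temperature to gauge cytotoxicity.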

[4] = qHTS assay for small molecules that induce genotoxicity in human embryonic kidney cells expressing luciferase-tagged ATAD5 - cell viability (AID 651634; calls by dose curve; further: nearly all actives have a fitted effect of over 25% in size)
Method in brief: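 Cytotoxicity counterscreen in HEK293T cells bearing an ATAD5-luciferase reporter: live-cell protease activity measured by CellTiter-Fluor fluorescence after 15.5 hr compound exposure.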

[5] = qHTS assay for small molecule disruptors of the mitochondrial membrane potential - cell viability (AID 720634; calls by dose curve;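 further: human HepG2 liver cancer cells; series mostly up to about 83 µM; nearly all actives have a fitted effect of over 20% in size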)
Method in brief: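 After overnight attachment at 37 C, HepG2 cells received compound or DMSO vehicle for 1 hr. Viability is then taken from ATP-driven luminescence following a 30 min room-temperature CellTiter-Glo step.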

[6] = qHTS assay for small molecule disruptors of the mitochondrial membrane potential (AID 720635)
Method in brief: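 HepG2 cells (2,000/well) attached overnight at 37C, then took compound for 1 hr at 37C, 5% CO2. Mito-MPS dye was added for 30 min; fluorescence was read at 490/535 nm (monomers) and 540/590 nm (aggregates).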

[7] = qHTS assay to test for compound auto fluorescence at 590 nm (red) in HepG2 cells (AID 720674)
Method in brief: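 Compound auto-fluorescence is scored relative to Rose Bengal sodium, measured at 540/590 nm in live HepG2 cultures after 1 hr compound contact (37 C, 5% CO2).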

[8] = qHTS assay to test for compound auto fluorescence at 535 nm (green) in HepG2 cells (AID 720675)
[9] = qHTS assay to test for compound auto fluorescence at 460 nm (blue) in HEK293 cells (AID 720678)
Method in brief: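 Measured: blue fluorescence (Ex 405/Em 460 nm) of compound-treated HEK293 cells, incubated overnight at 37C with 5% CO2 and scaled to triamterene equivalents.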

[10] = qHTS assay to test for compound auto fluorescence at 590 nm (red) in HEK293 cells (AID 720679)
Method in brief: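 Using HEK293 cells at 2,000 per well, the screen added 23 nL of each compound after cell attachment and incubated overnight (37C, 5% CO2). The plate reader then captured red-label fluorescence, Ex/Em 540/590nm.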

Measured: Potency

CCCCCCCCCCCCCC
inactive: all assays above

COc1ccc(S(=O)(=O)N2c3ccc(Cl)cc3[C@@](O)(c3ccccc3Cl)[C@H]2C(=O)N2CCC[C@@H]2C(N)=O)cc1OC
inactive: all assays above

CC(C)NCC(O)COc1ccc(COCCOC(C)C)cc1 (stereo not given)
not listed: [8]
inactive: all other assays above

Cc1ccccc1OCC(O)CO (stereo not given)
inactive: all assays above

CCCCCCCCC(=O)Cl
not listed: [6] | [10]
inactive: all other assays above

O=C(O)Cc1cn(-c2ccccc2)nc1-c1ccc(Cl)cc1
not listed: [8]
inactive: all other assays above

Cc1cccc(C)c1NC(=O)c1ccccc1C(=O)O
inactive: all assays above

C=C(C)C(=O)OCC(C)(C)COC(=O)C(=C)C
not listed: [6] | [10]
inactive: all other assays above

COCCOCCOCCOCCOCCO
not listed: [6]
inactive: all other assays above

CN(CCOc1ccc(NS(C)(=O)=O)cc1)CCc1ccc(NS(C)(=O)=O)cc1
not listed: [6] | [10]
inactive: all other assays above

COc1ccc(Br)c(C)c1
inactive: all assays above

O=S(=O)(O)CCN1CCN(CCO)CC1
inactive: all assays above

CC(=O)NCCCCCC(=O)O
inactive: all assays above

O=C1O[C@@H]2[C@@H](O)[C@H](O)O[C@@H]2[C@H]1O
inactive: all assays above

C=CCCCCCCCCCCCC
inactive: all assays above

Cc1ccc(C=O)cc1C
inactive: all assays above

C=COCCOCCOCCOC=C
inactive: all assays above

O=C(CCNNC(=O)c1ccncc1)NCc1ccccc1
inactive: all assays above

Cc1c(I)c(=O)n(-c2ccccc2)n1C
not listed: [6] | [10]
inactive: all other assays above

CNC(=O)[C@H]1O[C@@H](n2cnc3c(NCc4cc(Cl)ccc4OCc4cc(C)no4)ncnc32)[C@H](O)[C@@H]1N
not listed: [6] | [10]
inactive: all other assays above

CC(C)(C)c1n[nH]c(=S)n(N)c1=O
inactive: all assays above

CCCCOC(=O)c1ccccc1
not listed: [8] | [10]
inactive: all other assays above
